Data as given in ChEMBL document CHEMBL4513216, “Probing the Open Global Health Chemical Diversity Library for Multistage-Active Starting Points for Next-Generation Antimalarials” (ACS Infect Dis, 2020).
Among all 69,000 compounds or so, about 8,600 (12%) showed an effect of 50% or more. This excerpt belongs to a sample that is enriched for strong results.

The compounds below were run on Plasmodium berghei (assay: Screen against P. berghei liver stage (PbLuc), transformed with Luciferase, at 10uM). Conditions: tested at 10 uM.
Assay type: functional, HepG2

SMILES | INHIBITION
COC[C@@]12CCC[C@@H]1CN(C(=O)COc1ccccc1OC)C2 | 19.5%
CN(C)c1nccc(NCc2cc(-c3cccs3)n[nH]2)n1 | 18.9%
CN(Cc1csc(-c2cccs2)n1)C(=O)CN1CCOC1=O | 55%
CCOCCC(=O)Nc1cc(C(N)=O)ccc1N1CCCC(C)C1 (configuration not stated) | 73%
CC[C@H](C)[C@H](N)C(=O)N1CC(=O)c2sc(NCc3ccccc3)nc2C1 | 61.9%
Cc1ccc(C(=O)NCC(C)CN2CCCC2=O)c(=O)[nH]1 (configuration not stated) | 37.1%
CN(Cc1ccncn1)C(=O)CCC(=O)NC1CCCC1 | 39.4%
CCS(=O)(=O)N1CCCC2(CCCN2Cc2cccc(Cl)c2)C1 (configuration not stated) | -14.3%
CC(=O)N1CCCC2(C1)CN(C(=O)Cc1ccccc1)CCO2 (configuration not stated) | 41.6%
Cc1cc(C(=O)NC2CCC3(CCC(=O)N3)CC2)no1 (configuration not stated) | -20.8%
Cc1cccc(Nc2ccc(C3CCN(Cc4ncc[nH]4)CC3)nc2)n1 | 36%
Cc1cnccc1CCNC(=O)Nc1cnc(N(C)C)nc1 | 42.3%
O=C(CN1CCCCC1Cn1cncn1)NC1CCN(C2CC2)CC1 (configuration not stated) | 70.1%
O=C(O)C1(Cc2ccccc2Cl)CCN(c2ncnc3[nH]ccc23)CC1 | 43.3%
Cc1ccc(N(C)C2CCN(C(=O)c3n[nH]c4c3CCC4)CC2)nn1 | -20.3%
CCc1ccc(C2COCCN2C(=O)Nc2cccc(C(C)=O)c2)o1 (configuration not stated) | -2.9%
CCOCCN1C[C@H](c2cccc(OC)c2)[C@@H](N)C1 | 39.9%
Cc1nn(C)cc1-c1cc(C(=O)N2CCc3ncc(Cl)cc3C2)on1 | 7.15%
Cc1cs/c(=N/C(=O)c2csc(NCC(C)C)n2)[nH]1 | 90.8%
CCN(CC)S(=O)(=O)NCc1ccc(-c2ccc(C(N)=O)c(C)n2)cc1 | -5.8%
O=C(Cc1n[nH]c2ccccc12)N1CCCC1Cn1cccn1 (configuration not stated) | 24%
Cc1ccc(CN2CCc3ncnc(-c4cccnc4)c3CC2)o1 | 13.7%

SMILES | INHIBITION
CSCC(=O)N1CCCN(Cc2cscn2)CC1 | 7.77%
O=C(CN1CCCC1Cn1cncn1)Nc1ccc(Cl)cn1 (configuration not stated) | 80%
Cn1cc(CN2Cc3cn(C)nc3C(COCC3CC3)C2)cn1 (configuration not stated) | 34.6%
CCc1ccsc1C(=O)N1CCCN(Cc2cscn2)CC1 | -16%
Cc1ncc(CN(C)C(=O)Nc2cccc(N3CCOC3=O)c2)s1 | 28%
COCCc1noc(CN(C)C(=O)c2cccc(N3CCCC3=O)c2)n1 | 13.9%
Cc1c(-c2ccccc2)ncn1CCCNc1cccnc1 | 22.7%
CC(C)c1nnc2n1CCN(CCC(=O)N1CCc3ccccc31)C2 | 13.7%
CCc1nnc(CN2CC(n3cccn3)C2)o1 | -110%
CC(=O)N1CCN(C(=O)Nc2ccccc2Cl)[C@H]2CS(=O)(=O)C[C@H]21 | 72%
Cc1cccnc1NCCNC(=O)[C@H]1CNC[C@@H](C(=O)N2CCCC2)C1 | 18.5%
CN1CCC2(COCc3cnc(-c4ccccc4)nc32)C1 (configuration not stated) | -6.97%
CN(C)CCn1c(=O)oc2ccc(NC(=O)CSc3ccccc3)cc21 | 24.3%
Cn1nnc2c1CCN(CC1CC1)C2COCC1CC1 (configuration not stated) | 38.5%
O=C(c1cscn1)N1CCC[C@]2(C[C@@H](OCC3CC3)CO2)C1 | 36.9%
CN(C)C(=O)c1cnc2n1CCN(Cc1ccncc1)C2 | 24.1%
NC(=O)C1CCN(C(=O)c2ccn(-c3cccc(F)c3)n2)C1 (configuration not stated) | 23.5%
O=C(C1CCOCC1)N(CCc1ccccc1)C1CCOC1 (configuration not stated) | -5.33%
Fc1ccccc1OCCc1cc(C2CCNC2)n[nH]1 (configuration not stated) | -14.1%
COc1c(CNCc2ccc(S(C)(=O)=O)cc2)c(C)nn1C | -31.8%
CC(C)C(=O)N1CCC2(CC1)NC(=O)c1ccccc12 | 39.3%
CCOc1ccc(CN[C@@H]2COC[C@H]2c2ccc(F)cc2)cc1 | -16%

SMILES | INHIBITION
Cc1ccc(C2CSCCN2CC(=O)N2CCOCC2)cc1 (configuration not stated) | 15.3%
O=C(O)c1nnn(-c2cccc(C(F)(F)F)c2)c1-c1ccncc1 | 65.6%
CC(C)(C)c1cn(C2CCN(C(=O)c3cncnc3)CC2)nn1 | 54.4%
COc1cccc(CN2CCC(c3nn(CCN)c4nccnc34)C2)c1 (configuration not stated) | 7.52%
O=c1c2cnc(N3CCCCC3)nc2ccn1Cc1ccco1 | -33.7%
COC(=O)CN(CC1CCOC1)C1CC1 (configuration not stated) | 50.5%
O=C(Oc1ccccc1)N1CCC(CNS(=O)(=O)c2cccnc2)CC1 | 18.2%
Cc1cc2c(cc1C)OC1(C=C2)CCN(CC(=O)N2CCOCC2)CC1 | 19.5%
c1ccc(C(Cn2cccn2)Nc2cnccn2)cc1 (configuration not stated) | 31.2%
CC1Cc2cc(-c3cncn3CC(=O)NC(C)(C)C)ccc2N1C (configuration not stated) | 52%
CC(=O)N1CCC2(CCN(C(=O)c3ccc(Cl)c(C(F)(F)F)c3)CC2)C1 | 51.2%
Cc1nc(C)n(CC2CCCN(Cc3cc(C#N)ccc3F)C2)n1 (configuration not stated) | -2.53%
CN1CCN(C(=O)Cc2cccc(F)c2)Cc2cccnc21 | -3.19%
CC(C)=CCCC(C)CN1CCC(n2cc(C(C)(C)O)nn2)CC1 (configuration not stated) | -94.3%
Cc1cc(-c2cnc(NCc3cccnc3)nc2C(C)(C)C)on1 | 83.6%
CCCS(=O)(=O)N1CCc2c(COCC)cncc2C1 | 33%
CC(C)(O)CCc1cccc(C(=O)NCc2nccs2)c1 | 56.3%
COc1cccc(Nc2nc(C3CCCNC3)c3ccccn23)c1 (configuration not stated) | -23.425%
COc1ccc(CC(=O)N2CC[C@@H]3NC(=O)CC[C@@H]32)cc1 | -6.46%
O=C(c1cnc(C2CC2)s1)N1CCCC1Cn1cccn1 (configuration not stated) | 8.64%
COc1cc(NCc2c(C)noc2C)c(C(=O)N(C)C)cc1OC | -16.1%
CCc1nc2n(n1)CC(NCC(=O)Nc1cc(C)nn1C)CC2 (configuration not stated) | 5.03%

SMILES | INHIBITION
Cc1nn(CN(CC2CCOC2)C2CC2)c(=O)c2ccccc12 (configuration not stated) | 8.86%
O=C(CN1CCCC1)N1CCCC1c1nc(O)cc(-c2ccccn2)n1 (configuration not stated) | -1.85%
CCCc1cc(C(=O)NC(C)c2ccccc2)n(C)n1 (configuration not stated) | 8.7%
CCCS(=O)(=O)N1C[C@@H]2C[C@H](C(=O)N3CCOCC3)[C@H](C1)O2 | -19.6%
CC(NC(=O)Cc1ccccc1F)(C(N)=O)c1cccc(Cl)c1 (configuration not stated) | 32%
Clc1snnc1CN1CCN(c2nccs2)CC1 | 57.3%
CC(C)(CO)Nc1cc(-c2ccccc2)ncn1 | 29.3%
CCc1cnc(N2C[C@H]3CCCC(N(C)Cc4ccccn4)[C@H]3C2)nc1 (some centres not stated) | 33.1%
CCSc1cncc(NCc2ccc(N3CCNC(=O)C3)cc2)n1 | 82.2%
O=C(c1nsc(Cl)c1Cl)N1CCc2nc3sccc3c(=O)n2CC1 | -14.1%
CN(C)c1ccc(C(=O)N2CCCC(n3cncn3)C2)nn1 (configuration not stated) | 0.411%
CSCC(C)(O)CNS(=O)(=O)c1ccc(Br)cc1 (configuration not stated) | -23.5%
c1nc2c(c(NC3COC4(CCCC4)C3)n1)CCNCC2 (configuration not stated) | 37.7%
CC(=O)N1Cc2ccccc2C[C@H]1C(=O)Nc1ccccn1 | 28.7%
Cc1csc(N2CCN(CC(=O)NC3CCOCC3)CC2C)n1 (configuration not stated) | 45.6%
CC(=O)N1CCC(N[C@@H]2CC[C@@H]2NS(=O)(=O)c2cccnc2)CC1 | 46.9%
CN(C)C(=O)Cc1ccc(NC(=O)NC2CCCC2)cc1 | -36.6%
CS(=O)(=O)CC1(CNc2cc(C#N)c3cc(Cl)ccc3n2)CC1 | 6.23%
Cc1nc2ccccc2nc1NCc1nnc2n1CCC2 | 52.9%
CC(C)CNC(=O)N1CCC2(CC1)OC(C(N)=O)Cn1ccnc12 (configuration not stated) | 39.4%
Cc1nc(=O)c2ccccc2n1C1=CCN(CC(=O)NC(C)C)CC1 | 23.9%
CC(C)c1noc(-c2ccc(NCCCN3CCCC(O)C3)nc2)n1 (configuration not stated) | 53%

SMILES | INHIBITION
O=C(NC1CCCC1)[C@H]1CC[C@@H]2[C@@H](CCN2c2ncc(F)cn2)O1 | -9.54%
Cc1cc(N(C)C)nc(C2(C)CCCN2C(=O)c2cnccn2)n1 (configuration not stated) | 16.5%
CC(C)CN1CC2(CCN(C(=O)c3nc4ncccn4n3)CC2)CC1=O | 56%
O=C(NCCNC(=O)C1CCCCC1)NCCn1cccc1 | 18.6%
Cn1cc(CN2CCC(c3cc(COc4cccc(Cl)c4)[nH]n3)C2)cn1 (configuration not stated) | 21.955%
CCc1c(C(=O)N2C[C@@H]3CC[C@H]2CN(c2cnccn2)C3)csc1C | -59.5%
CN1CCNC(Cc2ccc(-c3cccs3)cc2)C1=O (configuration not stated) | -52.6%
N#Cc1cccc(N2CCCC3(C2)CN(c2ncc(F)cn2)CCO3)n1 (configuration not stated) | 8.31%
CCC(=O)N1CCC2(CC1)CC(CC(N)=O)c1ccc(F)cc12 (configuration not stated) | -26.5%
CN1CCN(Cc2cccnc2)C(=O)C12CCN(CC1CCOC1)CC2 (configuration not stated) | 29.4%
CCc1cnc(N)nc1NCCCn1nc(C)nc1C | 14.6%
O=C(C1CNCCN1C(=O)CCOc1ccccc1)N1CCCC1 (configuration not stated) | -27.5%
O=C(C1CCC1)N1CCC(C(=O)N2CCC(c3ccc(F)cc3)C2)CC1 (configuration not stated) | 62.8%
COc1ccccc1OCCCN1CCNC1=O | 12.9%
O=C(c1cnc2n1CCCC2)N1CCCC1 | 66.1%
CN(C)C(=O)C1(c2cnccn2)CCCN1C(=O)Cc1ccsc1 (configuration not stated) | 41%
Cc1nc(C)n(CC2CCCN2Cc2nc(-c3ccsc3)no2)n1 (configuration not stated) | 46.8%
CC(c1ccccc1F)N(CC(N)=O)C1CC1 (configuration not stated) | 72.1%
COCCNC(=O)Cn1c(-c2ccc(Cl)cc2)nc(C)c(CCO)c1=O | 2.29%
